Inconclusive results are not listed. Active and inactive are the calls of the source. Calls follow the shape of the dose curve; as a rule, active = well fitted inhibition curve with a large enough effect; inconclusive = small, poorly fitted or top-dose-only effect; inactive = flat fitted curve, though single readings scatter.
% is scaled to controls: 0 for no effect and ±100 for the full control effect; potency is read from the fitted curve at half-maximal effect.

For this test, the target named is Dual specificity protein kinase CLK4 (Homo sapiens) (UniProt Q9HAZ1). The test can be described thus: qHTS Assay for Inhibitors of CDC-like Kinase 4 (ADP-Glo Assay) (AID 1771). Also: nearly all actives have a fitted effect of over 70% in size. The settings on record: recombinant CLK4, ADP-Glo luminescence; series mostly up to 80 µM; activity change, negative = inhibition: at the top concentration. As to the method: NIH Molecular Libraries Probe Production Centers Network [MLPCN] NIH Chemical Genomics Center [NCGC] MLPCN Grant: 1R03MH084827-01 Assay Submitter (PI): Tom Misteli NCGC Assay Overview: Clk4 (Invitrogen, cat# PV3839) was assayed using ATP and the RS repeat peptide (AnaSpec cat # 61722) as substrates. In the assay, the ADP levels were detected using Promega ADP-Glo technology wherein the remaining ATP from the kinase reaction is first depleted with an ATPase reagent followed by a reagent that contains and enzyme which converts the ADP produced to ATP as well as Ultra-Glo luciferase and D-luciferin which generates a bioluminescence signal from the ATP. The positive control for the assay was TG003 (Sigma-Aldrich, cat# 300801-52-9) which has been described as an inhibitor of Clk 4[1].
Chain of Dual specificity protein kinase CLK4 (Homo sapiens) (Q9HAZ1 whole entry, looked up): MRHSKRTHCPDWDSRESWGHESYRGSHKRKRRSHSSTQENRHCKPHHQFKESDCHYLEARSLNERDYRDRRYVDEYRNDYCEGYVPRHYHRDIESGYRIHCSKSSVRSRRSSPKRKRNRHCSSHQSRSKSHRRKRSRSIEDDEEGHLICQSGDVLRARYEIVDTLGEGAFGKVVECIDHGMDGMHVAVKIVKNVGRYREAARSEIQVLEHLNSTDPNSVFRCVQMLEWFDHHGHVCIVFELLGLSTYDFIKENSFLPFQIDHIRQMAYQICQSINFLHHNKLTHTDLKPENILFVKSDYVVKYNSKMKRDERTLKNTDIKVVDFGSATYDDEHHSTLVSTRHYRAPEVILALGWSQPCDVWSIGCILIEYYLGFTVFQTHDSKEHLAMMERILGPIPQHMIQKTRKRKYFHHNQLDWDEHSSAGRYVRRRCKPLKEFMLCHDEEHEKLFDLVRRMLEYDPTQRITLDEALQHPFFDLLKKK
NCGC Assay Protocol Summary: Two uL/well of substrate-buffer solution (100 uM RS peptide, 1 uM ATP, 1x ADP-Glo Buffer A, 2 mM MgCl2, 0.5 mM EGTA, 2.5 mM DTT, 0.01% Triton X-100, final concentrations) was dispensed into 1536-well plates (Greiner, solid white, medium binding assay plates) with the Aurora Discovery BioRAPTR Flying Reagent Dispenser (FRD; Beckton-Dickenson). Twenty-three nanoliter of compound and control solutions were transferred to the assay plate using a Kalypsys pin-tool followed by 0.5 uL/well Clk4-buffer solution (25 nM Clk4, 1x ADP-Glo Buffer A, 2 mM MgCl2, 0.5 mM EGTA, 2.5 mM DTT, 0.01% Triton X-100 final concentration) dispensing for a total kinase reaction volume of 2.5 uL/ well. After 1 hr of room-temperature incubation, 2.5 uL ADP-Glo reagent was added and incubated at room temperature for 45 min to stop the kinetic reaction and degrade residual ATP. The ADP product was then converted to ATP by adding 5 uL per well of ADP-Glo Reagent II to yield a total assay volume of 10 uL/ well. Luminescence was detected after 30 min room temperature incubation with the Perkin Elmer Viewlux.
With `Cc1noc(C)c1-c1nccc(N2CCOCC2)n1`, the Potency is 14.1 µM (active).

Regarding `COc1cccc(Cn2c(=O)c(-c3cc(F)cc(F)c3)nc3cnc(N4CCN(C)CC4)nc32)c1`, the “activity change, negative = inhibition” value is -6.38% (inactive).

With `Cc1nc2cnc(N(C)C)nc2n(CCC#N)c1=O`, the “activity change, negative = inhibition” value is -5.71% (inactive).

As for `COc1ccc(CNc2ncnc3ccc(-c4cccnc4)cc23)c(OC)c1`, the Potency is 14.1 µM (active).

On to `FC(F)(F)c1ccccc1-c1cc(NCc2ccccc2)ncn1`, for which the “activity change, negative = inhibition” value was -25.1% (inactive).

Take `Cc1nc2cnc(N3CCNCC3)nc2n(CCc2ccccc2)c1=O`: the “activity change, negative = inhibition” value was -4.38% (inactive).

As for `O=c1c(-c2ccc(Cl)cc2)nc2cnc(N3CCOCC3)nc2n1C[C@H]1CCCO1`, the “activity change, negative = inhibition” value was 10.4% (inactive).

Turning to `COc1ccc2[nH]cc(CCNc3ncnc4ccc(-c5cccnc5)cc34)c2c1`, the Potency is 2.24 µM (active).

Turning to `CCNc1ncc2nc(-c3ccc(OC)cc3)c(=O)n(C[C@H]3CCCO3)c2n1`, the “activity change, negative = inhibition” value is 3.64% (inactive).

As to `Cn1cc(-c2nc3cnc(N4CCNCC4)nc3n(CCC#N)c2=O)c2ccccc21`, the “activity change, negative = inhibition” value is -4.68% (inactive).

As for `Cn1cc(-c2nc3cncnc3n(Cc3ccc(F)cc3)c2=O)c2ccccc21`, the “activity change, negative = inhibition” value is -7.62% (inactive).

Consider `CN(C)Cc1ccccc1-c1cncnc1Nc1ccccc1`, for which the “activity change, negative = inhibition” value was -16.1% (inactive).

In the case of `COCCn1c(=O)cnc2cnc(Oc3ccc(OC)cc3)nc21`, the “activity change, negative = inhibition” value is -8.2% (inactive).

In the case of `Cc1cnc(CNc2ncnc3ccc(-c4ccoc4)cc23)cn1`, the Potency is 0.224 µM (active).

In the case of `Clc1ccccc1-c1ccc2ncnc(NCc3cccnc3)c2c1`, the Potency is 11.2 µM (active).

In the case of `Cc1nc2cnc(N3CCNCC3)nc2n(Cc2cccs2)c1=O`, the “activity change, negative = inhibition” value is -3.07% (inactive).

Consider `COCCNc1ncnc2ccc(-c3cccnc3)cc12`, for which the Potency is 12.6 µM (active).

In the case of `COc1ccc(CNc2ccnc(-c3ccc4c(c3)OCO4)n2)c(OC)c1`, the “activity change, negative = inhibition” value is -25% (inactive).

For `COc1cccc(-c2ccc3ncnc(N(C)Cc4ccco4)c3c2)c1`, the Potency was 1.78 µM (active).

Regarding `COc1ccccc1-c1ccc2ncnc(NC3CCNCC3)c2c1`, the “activity change, negative = inhibition” value is -21% (inactive).

On to `O=c1c(-c2ccc(F)cc2)nc2cnc(Oc3ccccc3)nc2n1C1CC1`, for which the “activity change, negative = inhibition” value is 5.28% (inactive).

`FC(F)(F)c1ccccc1-c1nc(N2CCOCC2)c2ccccc2n1`: the Potency was 14.1 µM (active).

For the compound `COc1cccc(Cn2c(=O)c(-c3ccc(F)cc3)nc3cnc(N(C)C)nc32)c1`, the “activity change, negative = inhibition” value was 4.98% (inactive).

For the compound `O=c1c(CCc2ccccc2)nc2cnc(N3CCNCC3)nc2n1C1CC1`, the “activity change, negative = inhibition” value was -0.927% (inactive).

For the compound `Cc1nc2cnc(Nc3ccccc3)nc2n(CCC#N)c1=O`, the “activity change, negative = inhibition” value was -17.1% (inactive).

Regarding `Clc1ccccc1-c1nccc(NCc2cccs2)n1`, the “activity change, negative = inhibition” value was -9.16% (inactive).

`COc1ccc(Oc2ncc3nc(-c4cccs4)c(=O)n(CCC#N)c3n2)cc1`: the “activity change, negative = inhibition” value is 3.69% (inactive).

On to `COc1ccc(-c2nc3cnc(N4CCN(C)CC4)nc3n(-c3ccc(OC)cc3)c2=O)cc1`, for which the “activity change, negative = inhibition” value is -27.3% (inactive).

On to `c1cncc(CNc2ccnc(-c3ccc4c(c3)OCO4)n2)c1`, for which the Potency was 0.1 µM (active).

For `CN(C)c1ncc2ncc(=O)n(CCc3ccccc3)c2n1`, the Potency was 6.31 µM (active).

As to `COCCn1c(=O)cnc2cnc(Oc3ccccc3)nc21`, the “activity change, negative = inhibition” value is -9.83% (inactive).

Turning to `Cc1ccccc1-c1cc(N(C)C)ncn1`, the “activity change, negative = inhibition” value is -9.36% (inactive).

Turning to `Cc1nc2cnc(N3CCN(C)CC3)nc2n(C)c1=O`, the “activity change, negative = inhibition” value was 2.39% (inactive).

Turning to `COc1ccc(-c2nc3cnc(N4CCNCC4)nc3n(Cc3cccs3)c2=O)cc1`, the “activity change, negative = inhibition” value was -7.87% (inactive).

`Cc1cnc(CNc2ccnc(-c3c(C)noc3C)n2)cn1`: the “activity change, negative = inhibition” value was -22.7% (inactive).

For the compound `CN(C)Cc1ccccc1-c1nc(N(C)C)c2ccccc2n1`, the “activity change, negative = inhibition” value was -9.45% (inactive).

As to `CN(C)c1ncc2nc(-c3cccc(C#N)c3)c(=O)n(CCC#N)c2n1`, the “activity change, negative = inhibition” value was 0.367% (inactive).

As for `CC(=O)NCCNc1ncncc1-c1ccc(N(C)C)cc1`, the “activity change, negative = inhibition” value was -5.24% (inactive).

`O=c1c(-c2cc(F)cc(F)c2)nc2cnc(N3CCNCC3)nc2n1-c1ccccc1`: the Potency was 22.4 µM (active).

As for `Cn1c(=O)c(-c2cccs2)nc2cnc(N3CCNCC3)nc21`, the “activity change, negative = inhibition” value is -11.2% (inactive).

(Values after PubChem BioAssay (NCATS).)
